# The list is not random: actives were taken first. Their share in the collection is about 12%.
# L major viab: inhibitors of Leishmania major promastigote growth; Leishmania major promastigotes, resazurin fluorescence viability; inhibition, % at 10 µM; 200,000 compounds, 9% hits; AID 1063; in the data active means inhibition above about 50%;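 further: promastigotes grown with compound for 44 hours at 28 °C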
# KCC2 mod: KCC2 (human) Cl- transport modulation; Q9H2X9; KCC2 cells, thallium flux FluoZin-2 fluorescence; B-score of Tl+ flux slope (higher = more flux/activation; lower = inhibition) at 10 µM; 190,000 compounds, 2.2% hits;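 active means thallium flux slope and its plate-corrected score both differing from the plate sample mean at a set confidence after two filtering rounds, in either direction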;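 further: slope of fluorescence scaled to starting intensity during 10 to 20 s after thallium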
# ROMK primary: modulators of human ROMK potassium channel; Tet-inducible ROMK, thallium flux fluorescence; actives lie on both sides; 130,000 compounds, 2% hits; B-score at 10 µM;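 active means signal ratio slope over the read window, or its plate-corrected B-score, at least 3 SD from the plate mean, either direction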;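 further: B-score of the F/F0 ratio slope over 7 to 12 s after thallium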
# Target sequence (P48048 whole entry, looked up): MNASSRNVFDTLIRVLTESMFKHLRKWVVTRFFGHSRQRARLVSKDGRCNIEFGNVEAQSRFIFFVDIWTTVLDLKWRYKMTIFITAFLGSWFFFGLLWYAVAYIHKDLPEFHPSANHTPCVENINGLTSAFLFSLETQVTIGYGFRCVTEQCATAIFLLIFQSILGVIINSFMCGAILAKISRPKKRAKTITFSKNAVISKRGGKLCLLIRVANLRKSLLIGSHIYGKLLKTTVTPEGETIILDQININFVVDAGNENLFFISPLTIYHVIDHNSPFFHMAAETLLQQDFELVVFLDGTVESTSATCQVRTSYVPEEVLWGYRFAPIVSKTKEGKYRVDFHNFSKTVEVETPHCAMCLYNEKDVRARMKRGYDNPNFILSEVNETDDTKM
# WT yeast gro inh: growth inhibition of WT yeast, mitochondrial fusion screen; inhibition, % at 10 µM; mitochondrial fusion phenotypic screen, WT strain; 190,000 compounds, 2.1% hits; in the data active means inhibition above about 58%; tested in S. cerevisiae
# INS promoter inh: TRM-6 insulin promoter activity inhibition | 130,000 compounds, 0.9% hits | inhibition, % at 2 µM | AID 1273 | TRM-6 cells (human fetal islet line), insulin promoter-eGFP reporter, imaging; reporter expression induced with tamoxifen;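 active means inhibition above the mean plus 3 SD, with well images judged a real hit on visual review, cut at about 60% in these data, passing the limit was not always enough; inconclusive means inhibition over the cutoff but images rejected on review; inactive means inhibition not above the cutoff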
# Insulin prom up: MIN6 insulin promoter up-regulation. z-score at 5 µM. MIN6 insulin promoter-GFP reporter, high-content imaging; hits give high values. AID 1625. 190,000 compounds, 0.3% hits;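 active means z-score above 3 at 5 µM with at least 500 cells counted in the well; inconclusive means wells under 500 cells, flagged as cytotoxic or low count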
# * hit, by the source's call; u = inconclusive; x = no result shown; ! = not confirmed by another sample.
SMILES,L major viab,KCC2 mod,ROMK primary,WT yeast gro inh,INS promoter inh,Insulin prom up
CC(=O)N1CCCSC1=Nc1ccccc1,70.1*,0.994,0.00209,-4.2,x,-0.21
CCOc1cc(C=C2C(=O)NC(=O)NC2=O)cc([N+](=O)[O-])c1O,-2.5,-1.03,0.617,2.3,x,-0.03
CCOc1ccc(C(=O)OC2CC3CCC(C2)N3C)cc1 (configuration not stated),72.4*,0.117,-0.00667,12.7,x,1.61
CCCCNC(=O)Nc1ccc(C(O)(C(=O)OC)C(F)(F)F)cc1 (configuration not stated),-0.3,x,0.0396,0.9,21.4,-0.27
Cc1ccc(N2C(=O)NC(=O)/C(=C/c3cnn(-c4ccc(C)cc4)c3)C2=O)cc1,84.7*,-0.0968,-0.389,-7.1,-13.2,0.09
C=C1C/C(=C/C)C(=O)O[C@@H]2CCN3CC=C(COC(=O)[C@]1(C)O)[C@H]23,x,0.17,x,x,x,0.89
CC1=CC(=O)OC2CC3OC4C[C@@H](C)C5OC6CC7O[C@]8(C)C/C=C\C9OC%10CC%11OC(CC(C)CO)CC(O)[C@]%11(C)OC%10CC9OC8C[C@]7(C)O[C@]6(C)CCC5OC4C[C@]3(C)OC12 (some centres not stated),26.0,0.938,x,20.5,x,x
CCN(CC)P(=O)(NC(=O)C(Cl)(Cl)Cl)N(CC)CC.[Cl-].[Cl-].[Cl-].[Nd+3],9.9,x,-0.732,7.7,-54.2,-0.62
CCc1ccc(C(=O)C23CN4CN(CN(C4)C2)C3)cc1,-4.7,-0.126,1.22,-18.0,-28.6,x
CCC(C)n1c(O)c(/C=N/N2CCOCC2)c(=O)[nH]c1=S (configuration not stated),54.9*,-0.172,1.75,2.2,52.8,0.24
C[n+]1ccc(-c2ccncc2)cc1,-3.3,-0.0451,1.09,13.8,x,x
CC1CCC(C(C)C)C(OC(=O)COC(=O)c2ccccc2N)C1 (configuration not stated),55.0*,0.449,0.805,60.0*,23.7,1.55
CN(C(=O)CNC(=O)OCc1ccccc1)c1ccc(Br)cc1C(=O)c1ccccc1Cl,37.5,-0.997,0.00775,47.2,-56.2,0.95
Cc1cc(C=C2C(=O)N(C)C(=S)N(C)C2=O)c(C)n1-c1cccnc1,35.8,-1.13,-0.691,-6.2,53.3,0.39
C[C@@H]1O[C@@H](O[C@H]2C[C@@H](O)[C@]3(CO)[C@H]4[C@H](O)C[C@]5(C)[C@@H](C6=CC(=O)OC6)CC[C@]5(O)[C@@H]4CC[C@]3(O)C2)[C@H](O)[C@H](O)[C@H]1O,-4.9,0.456,x,-0.8,-354.6,x
O=c1[nH]c(=S)n(C2CC2)c(O)c1/C=N/Nc1ccccc1,88.8*,0.594,x,58.5*,-35.5,-0.03
CCCCn1c(=O)c(C(=O)Nc2ccsc2C(=O)OC)c(O)c2ccccc21,53.2*,0.308,0.312,-8.5,x,0.42
O=C1NC(=O)C(CCc2ccncc2)(CCc2ccncc2)C(=O)N1CCc1ccc(F)cc1,8.9,-0.601,0.0032,-5.0,9.1,-1.26
COc1ccc(C2=NCC(=O)N(CC(=O)NCc3ccco3)c3sc4c(c32)CCCC4)cc1,0.0,0.295,0.578,-6.2,x,-0.54
CCOC(=O)c1c(C)n(Cc2ccco2)c2ccc(O)cc12,-0.1,-0.394,x,-0.2,30.8,2.91
Cc1cccc(C)c1NC(=O)c1cccn(Cc2ccc3c(c2)OC(F)(F)O3)c1=O,31.2,x,x,60.8*,-6.7,0.31
COC(=O)C[C@]1(C(=O)OC)CN(C#N)N(c2ccc(Cl)cc2)C12c1ccccc1-c1ccccc12,100.4*,0.896,x,21.7,-141.7,u
CCc1ccc(NP(=O)(Oc2ccccc2F)Oc2ccccc2F)cc1,21.8,0.427,-0.939,62.3*,x,-1.14
Cc1cccc(CN2CCN(Cc3ccc(Cl)cc3)CC2)c1,88.6*,-0.116,-1.6,31.3,-43.5,-0.77
CCOC(=O)C1(CCc2ccccc2)CCN(Cc2ccc3c(c2)OCCO3)CC1,84.3*,0,-1.49,29.8,x,-1.91
SMILES,L major viab,KCC2 mod,ROMK primary,WT yeast gro inh,INS promoter inh,Insulin prom up
CCn1c(C)c(C(=O)O)c2cc(OC)ccc21,-3.9,-2.94,x,1.0,-6.2,-0.22
CC(C)c1ccc(N2C(=O)NC(=O)/C(=C/C=C/c3ccco3)C2=O)cc1,94.1*,-1.15,x,-7.2,x,-0.92
CCC(=NCCC(c1ccccc1)c1ccccc1)c1c(O)[nH]c(=O)[nH]c1=O,71.8*,-1.02,-0.149,7.0,-37.9,-2.9
Fc1ccc(C(OCCN2CCCC2)c2ccc(Br)cc2)cc1 (configuration not stated),99.6*,0.0585,x,20.7,3.5,-1.14
O=Cc1cn(Cc2ccccc2[N+](=O)[O-])c2ccccc12,50.4*,-1.72,x,4.3,-5.4,0.89
CCc1ccccc1N1C(=O)NC(=O)/C(=C\c2cc(C)n(C)c2C)C1=O,54.0*,-0.29,0.768,-10.8,-18.9,0.11
C/C(=N\N(C)c1ccccc1)c1c(O)[nH]c(=O)[nH]c1=O,x,-0.0424,x,x,x,0.3
O=C(COc1ccc(Cl)cc1)N1CCN(C/C=C/c2ccccc2)CC1,89.1*,x,-1.46,44.5,6.5,-1.48
Cc1ccc(N2C(=O)NC(=O)/C(=C/C=C/c3ccco3)C2=O)cc1,83.0*,-0.291,x,3.4,x,0.11
Cc1cc2c(C(C)C)c(O)c(O)c(C=O)c2c(O)c1-c1c(C)cc2c(C(C)C)c(O)c(O)c(C=O)c2c1O,-13.2,-7.15*!,x,-8.9,61.9*!,x
COc1ccc(OCC(=O)N2CCN(C/C=C/c3ccccc3)CC2)cc1,73.5*,-1.64,-0.135,20.3,x,-1.18
OC(c1ccncc1)(c1ccc(F)cc1)c1ccc(F)cc1,16.2,-0.746,-1.95,5.9,x,-0.33
CCOC(=O)C1(CCOc2ccccc2)CCN(Cc2ccc(C)s2)CC1,81.1*,-0.696,-1.43,25.6,x,-0.73
CCOC(=O)C1(CCCc2ccccc2)CCN(C2CCCC2)CC1,70.9*,-0.681,-1.02,8.6,-35.7,-1.16
OC1(c2cccnc2)CC2CCC(C1)N2Cc1nnnn1Cc1ccccc1 (configuration not stated),1.3,0.0507,x,-6.6,68.8,-0.76
Cc1c(C(c2ccc(O)cc2)c2c(O)c3ccccc3oc2=O)c(=O)n(-c2ccccc2)n1C (configuration not stated),13.5,-0.599,-0.116,-24.5,7.4,-0.05
COc1ccc(OCC(=O)N2CCN(Cc3c[nH]c4ccccc34)CC2)cc1,-0.6,x,-1.31,-3.2,-35.7,-1.83
O=C(CN1C2CCC1CC(O)(c1cccnc1)C2)Nc1ccc2c(c1)OCO2 (configuration not stated),89.9*,0.312,x,-5.9,14.3,-0.12
CCOP(=O)(OCC)C(NC(=O)c1ccc(C)cc1)=C(Cl)Cl,28.1,0.449,x,8.0,-30.0,0.14
CCCCC(=O)C1C(=O)NC(=O)NC1=O,0.6,-0.0133,x,8.7,-3.5,0.5
COC(=O)C(O)(c1ccc(N(C)C(=O)COc2ccccc2)cc1)C(F)(F)F (configuration not stated),-5.1,0.000448,0.394,3.1,-33.3,0.29
O=S(=O)(F)c1ccc2nc(-c3cccc(Sc4ccccc4)c3)cc(Cl)c2c1,x,1.23,x,x,x,-0.29
CCOP(=O)(C#CC(C)(C)C)C(O)(c1ccccc1)C(F)(F)F (configuration not stated),-8.7,-0.688,x,25.5,0.0,1.16
C[C@H]1O[C@@H](O[C@H]2[C@@H](O)C[C@H](O[C@H]3[C@@H](O)C[C@H](O[C@H]4CC[C@@]5(C)[C@H](CC[C@@H]6[C@@H]5CC[C@]5(C)[C@@H](C7=CC(=O)OC7)CC[C@]65O)C4)O[C@@H]3C)O[C@@H]2C)C[C@H](O)[C@@H]1O,-8.4,-0.00577,x,-3.3,100.0*,x

# Source: PubChem (several laboratories)
